SMILES strings stand for the structures. About 83,000 compounds went through this panel and 20% of them were active in at least one assay; those are over-represented in the sample as a whole.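 Testing used 96-well plates and a 48-hour single-concentration exposure. Example: -40 means 40% of the starting cells died.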 Unmarked numbers belong to inactive results. The source made the active and inactive calls. The calls were made as follows: active = growth percent below 10; inactive = the rest.

Consider 13 compounds from PubChem BioAssay (NCI).

Common to all, as to assay: NCI-60 one-dose screen, 48 h (100 = growth as untreated, 0 = no growth, -100 = all killed)
Common to all, as to settings: 10 µM unless noted

The test system of experiment [1] is DU-145 prostate.
Experiment [2] has as its system K-562 leukemia.
The test system of experiment [3] is MALME-3M melanoma.
Experiment [4] has as its system MDA-MB-231 breast.
Experiment [5] concerns RXF 393 renal.
In experiment [6] the test system is SF-268 CNS.
For experiment [7], the system named is SF-295 CNS.
For experiment [8], the system named is SF-539 CNS.
Experiment [9] has as its system UACC-257 melanoma.
Experiment [10] relates to M14 melanoma.

For the compound `CN1CCC(OC2c3ccccc3CCc3ccccc32)CC1`, the growth in [1] is 107%; in experiment [2] it was 96.8%; in [3], 102%; in experiment [4], 74.8%; in experiment [5] it was 89.2%; in [6] it was 89.5%. The growth is 88.6% in [7], 102% in experiment [8], 92.6% in experiment [9] and 103% in [10].
On to `CCCCC(CCCC)(S(=O)(=O)CC)S(=O)(=O)CC`, for which the growth in experiment [1] was 107%; in [2], 101%; in experiment [3], 99.8%; in experiment [4], 119%; in [5], 98.9%; in experiment [6], 109%. The growth in experiment [7] is 100%; in experiment [8], 101%; in experiment [9] it was 101%; in [10] it was 101%.
In the case of `CCN(C(=O)c1ccc2c3c(cccc13)C=C2)c1ccccc1`, the growth was 113% in experiment [1]; 82.7% in [2]; 90.1% in experiment [3]; 103% in experiment [4]; 102% in [5]; 107% in experiment [6]. For the same compound, the growth in experiment [7] was 93.6%; in experiment [8], 97.4%; in experiment [9] it was 97%; in [10], 94.5%.
On to `O=S(=O)(Nc1ncccn1)c1ccc(Nc2ccc3nnc(-c4ccncc4)n3n2)cc1`, for which the growth in [1] is 108%; in experiment [2] it was 102%; in experiment [3], 97.6%; in experiment [4], 92.2%; in experiment [5], 118%; in experiment [6] it was 98.3%. In addition, the growth is 100% in [7], 95.2% in [8], 103% in experiment [9] and 97.7% in [10].
Take `O=C1CCC(N2C(=O)c3cccc(NCCOCCOCCNC(=O)c4cc5c(o4)C(=O)c4ccccc4C5=O)c3C2=O)C(=O)N1` (stereo not given): the growth in experiment [1] was -97.8% (active); in experiment [2], 8.5% (active); in experiment [3], -95.2% (active); in experiment [4], -2.36% (active); in experiment [5] it was -39.5% (active); in experiment [6], -12.2% (active). In addition, the growth is -93.9% (active) in experiment [7], -95.2% (active) in [8], -82.5% (active) in experiment [9] and -66.4% (active) in experiment [10].
Take `O=[N+]([O-])c1ccc2nc(N/N=C/c3ccc(O)cc3)sc2c1`: the growth was 60.1% in experiment [1]; 31.6% in experiment [2]; 65% in experiment [3]; 82.9% in experiment [4]; 103% in [5]; 64.1% in [6]. Further, the growth in experiment [7] is 86.7%; in [8], 49.5%; in [9] it was 66.6%; in experiment [10], 83%.
For `COc1ccc(-c2c3c(N)c4c(nc3nc3c2c(C)nn3-c2ccccc2)CCCCC4)cc1`, the growth is 91.6% in experiment [1]; 24.5% in [2]; 101% in experiment [3]; 105% in experiment [4]; 106% in experiment [5]; 94.5% in experiment [6]. Moreover, the growth in [7] is 85%; in [8], 93.9%; in experiment [9], 93.9%; in experiment [10] it was 88.9%.
On to `Clc1ccc(C2=NN(c3ccccc3)[C@H](c3cn(-c4ccccc4)nc3-c3ccccc3)C2)cc1`, for which the growth in experiment [1] was 119%; in [2], 111%; in experiment [3], 103%; in experiment [4], 96.6%; in experiment [5], 106%; in [6], 109%. The growth in experiment [7] was 108%; in experiment [8], 107%; in [9] it was 92.2%; in experiment [10], 109%.
For the compound `COc1cccc(C2CC(=O)Nc3cc4c(cc32)OCO4)c1OC` (stereo not given), the growth in [1] is 103%; in [2], 83.1%; in experiment [3] it was 93.1%; in experiment [4] it was 97.3%; in [5] it was 87%; in experiment [6] it was 101%. Further, the growth in experiment [7] was 84.9%; in experiment [8], 88.5%; in experiment [9] it was 99.4%; in [10] it was 115%.
On to `COC(=O)[C@H]1CCCN1C(=O)[C@H]1CCCN1C(=O)[C@@H](Cc1c[nH]c2ccccc12)NC(=S)Nc1cc(C(F)(F)F)cc(C(F)(F)F)c1`, for which the growth in [1] is 51.7%; in [2] it was 34.2%; in experiment [3], 47.4%; in experiment [4], 44.5%; in experiment [5], 56.3%; in [6], 36.1%. The growth in [7] was -50.5% (active); in [8], 74.4%; in experiment [9], 75.4%; in [10], 44.4%.
Consider `CCC(C)Oc1cc(/C=N/NC(=O)c2cnn3c2NC(c2ccccc2)C3)ccc1OC` (stereo not given), for which the growth in [1] is 45.6%; in experiment [2], 15.8%; in experiment [3], 58.4%; in experiment [4], 39.4%; in experiment [5] it was 21%; in [6] it was 44.7%. The growth is 18.7% in experiment [7], 9.65% (active) in [8], 55.5% in experiment [9] and 34% in experiment [10].
Regarding `COc1ccc(/C=N\N2CCOCC2)cc1OC1CCCC1`, the growth in experiment [1] was 102%; in experiment [2], 108%; in experiment [3], 127%; in experiment [4] it was 110%; in experiment [5], 113%; in experiment [6] it was 94.8%. The growth in experiment [7] is 98.1%; in experiment [8], 94.9%; in [9], 102%; in experiment [10], 92.7%.
Regarding `O=c1c2cc(F)ccc2oc2c(NCCNCCO)nc3ccccc3c12`, the growth in experiment [1] is 35.8%; in experiment [2], -36.9% (active); in [3], 56.4%; in [4], 40.4%; in experiment [5], 34.3%; in experiment [6], 47.5%. In addition, the growth in experiment [7] was 63.6%; in experiment [8] it was 46.3%; in experiment [9], 92%; in [10], 60.1%.
